# According to PubChem BioAssay AID540361 (National Center for Advancing Translational Sciences (NCATS), 2011):
# Records with an inconclusive call do not appear. The source made the active and inactive calls. Calls follow the shape of the dose curve; as a rule, active = well fitted curve in the direction sought with a large enough effect; inconclusive = small, poorly fitted or top-dose-only effect, or another doubt; inactive = no such curve, though single readings can be large or run the other way.
# Molecular target: Lysosomal acid glucosylceramidase (Homo sapiens) (UniProt P04062)
# Experiment: Activators of Human alpha-Glucosidase as a Potential Chaperone Treatment of Pompe Disease: Alpha-Galactosidase Counter Screen
# Settings: purified human alpha-galactosidase, 4-MU fluorogenic substrate
# From the text: Alpha-glucosidase is responsible for hydrolysis of terminal, non-reducing 1,4-linked alpha-D-glucose residues with release of alpha-D-glucose. It is a lysosomal hydrolase that is required for the degradation of a small percentage (1-3%) of cellular glycogen in human. Deficiency of this enzyme results in glycogen-storage disease type II (GSDII), also referred to as Pompe disease, an autosomal recessive disorder. Structurally normal glycogen is accumulated in lysosomes and cytoplasm in affected patients, primarily in muscle tissues. Excessive glycogen storage within lysosomes may interrupt normal functioning of other organelles and leads to cellular injury. In turn, this leads to enlargement and dysfunction of the entire organ involved (eg, cardiomyopathy and muscle weakness). […]
# This is a fluorogenic enzyme assay with 4-methylumbelliferyl-[…] as the substrate and human alpha-galactosidase as the enzyme preparation. […] 4-methyllumbelliferone, can be excited at 365 nm and emits at 440 nm which can be detected by a standard fluorescence plate reader. […] In the AC50 values were determined from concentration-response data modeled with the standard Hill equation. […] (5) Add 2 ul stop solution (1M NaOH and 1M Glycine mixture, pH 10) (6) Detect the assay plate in a ViewLux plate reader (PerkinElmer) with Ex=365 nm and Em=440nm. […]
smiles,measurement,value
CCCN1CNc2c(c(=O)[nH]c(=S)n2CCc2cccc(Cl)c2Cl)C1,Potency,9.13 µM (active)
